# Assay outcomes deposited in PubChem BioAssay by National Center for Advancing Translational Sciences (NCATS).
# Most compounds without a hit are left out; they make up all but 0.93% or so of the library.
# MBNL1 CUG block: qHTS Assay for Inhibitors of MBNL1-poly(CUG) RNA binding; AID 2675, 2010; TR-FRET MBNL1-His/biotin-(CUG)12 binding, 665/545 ratio; 0.036% of 280,000 active; Potency, µM (doses to about 57.5 µM), for inactives: top-dose activity change, negative = inhibition, hits mostly inhibitors; Muscleblind-like protein 1 (Homo sapiens), Q9NR56; active = well fitted inhibition curve with a large enough effect in the signal ratio, with a control signal flat, not every such curve was filed as active; inconclusive = small, poorly fitted or top-dose-only effect, or effect the other way, or a change in a side signal; inactive = no such curve, though single readings can be large or run the other way; the % refers to the signal ratio; note: potency is the fitted concentration of half-maximal effect; % is set by controls: 0 for no effect and ±100 for the full control effect
#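 Inhibition of protein-RNA binding appears as loss of TR-FRET between terbium anti-His antibody on MBNL1-His and streptavidin-XL665 on biotin-(CUG)12. Activity is normalized to buffer-only and uninhibited-complex controls.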
# PKM2 act: qHTS Assay for Activators of Human Muscle isoform 2 Pyruvate Kinase; Pyruvate kinase PKM (Homo sapiens), P14618; 0.34% of 260,000 active; purified PKM2, Kinase-Glo ATP luminescence, activation; response scale: 0% is enzyme alone, no compound; Potency, µM (highest dose often 57.5 µM), for inactives: top-dose activation, actives largely listed as activators; AID 1631, 2009; note: potency is the fitted concentration of half-maximal effect; % is set by controls: 0 for no effect and ±100 for the full control effect; nearly all actives have a fitted effect of over 55% in size
# Target sequence (P14618 whole entry, looked up, canonical isoform): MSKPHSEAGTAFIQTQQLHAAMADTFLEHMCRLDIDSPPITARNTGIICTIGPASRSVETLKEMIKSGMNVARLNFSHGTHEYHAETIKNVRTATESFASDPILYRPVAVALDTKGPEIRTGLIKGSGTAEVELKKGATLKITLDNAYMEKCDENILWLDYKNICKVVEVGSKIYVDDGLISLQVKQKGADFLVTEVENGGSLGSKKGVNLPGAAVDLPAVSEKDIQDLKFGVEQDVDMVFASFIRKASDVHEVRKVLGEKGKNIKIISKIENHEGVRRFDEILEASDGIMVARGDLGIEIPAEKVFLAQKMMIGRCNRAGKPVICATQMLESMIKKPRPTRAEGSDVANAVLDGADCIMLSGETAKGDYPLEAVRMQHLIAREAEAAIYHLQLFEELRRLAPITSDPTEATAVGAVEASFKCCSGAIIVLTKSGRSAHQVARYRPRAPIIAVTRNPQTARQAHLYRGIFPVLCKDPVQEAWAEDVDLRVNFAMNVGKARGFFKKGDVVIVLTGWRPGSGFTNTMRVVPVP
#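 hPK-M2, >95% pure; 0.1 mM ADP / 0.5 mM PEP final; imidazole pH7.2 buffer w/ 7 mM MgCl2, 50 mM KCl; 1 h RT; Kinase-Glo lum. Intermediate enzyme activity for dual inhibitor/activator qHTS.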
# Six1-Eya2 inh: qHTS Assay for Inhibitors of the Six1/Eya2 Interaction | activity change, % (concentration not given with the values) | AID 651725, 2012 | 0.56% of 360,000 active | AlphaScreen GST-Six1/His-Eya2 binding, biochemical; hits give low values; in the data active = activity change below about -65%; inconclusive = mostly about -30% to -63%; note: % is set by controls: 0 for no effect and ±100 for the full control effect
#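 Six1/Eya2 binding was read as AlphaScreen signal after compounds were pinned into GST-Six1 plus His-tagged Eya2 (5X stock 250/500 nM) in pH 8.0 Tris/NaCl/TCEP buffer, beads added, then incubated 1 h, 37 C, dark.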
# CtBP-E1A blk: qHTS Assay for Inhibitors of the CtBP/E1A Interaction; AlphaScreen GST-E1A/His-CtBP binding, 1536-well; hits give low values; activity change, % (test concentration not listed); 0.49% of 340,000 active; in the data active = activity change below about -65%; inconclusive = mostly about -30% to -63%; note: % is set by controls: 0 for no effect and ±100 for the full control effect
#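 AlphaScreen with 125 nM GST-E1A and 125 nM His-CtBP (5X stocks) in Tris pH 8.0, 300 mM NaCl, BSA, Tween 20, TCEP. Compounds preincubated 2 h at 37 deg C, then glutathione donor/nickel acceptor beads added for 1 h at 37 deg C in dark.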
# MBNL1 TRFRET: qHTS Assay for Inhibitors of MBNL1-poly(CUG) RNA binding: Initial hit validation from the primary screen; AID 493199, 2011; TR-FRET MBNL1-His / biotin-(CUG)12 binding, 60 min; shares compounds with MBNL1 CUG block; Potency, µM (titrated, usually from 57.6 µM), inactives show at the top dose activity change, negative = inhibition, hits mostly inhibitors; 50% of 140 active
# MBNL1 AlphaScrn: qHTS Assay for Inhibitors of MBNL1-poly(CUG) RNA binding: Initial hit validation in AlphaScreen assay for MBNL1-(CUG)12 binding; AlphaScreen MBNL1-His / biotin-(CUG)12 binding; AID 493205, 2011; shares compounds with MBNL1 CUG block; Potency, µM (doses to about 57.7 µM), for the others: at the top dose activity, negative = inhibition, actives largely listed as inhibitors; 30% of 140 active
# MBNL1 HTRF CS: qHTS Assay for Inhibitors of MBNL1-poly(CUG) RNA binding: Counterscreen HTRF assay. shares compounds with MBNL1 CUG block. His-Menin/biotin-MLL peptide TR-FRET counterscreen. Potency, µM (doses to about 57.6 µM), inactives show top-dose activity, negative = inhibition, hits mostly inhibitors. 20% of 120 active
# Active calls of the source: *; ? = inconclusive; / = no result given. Unless noted, calls come from the whole dose curve; as a rule, active = well fitted curve in the direction sought with a large enough effect; inconclusive = small, poorly fitted or top-dose-only effect, or another doubt; inactive = no such curve, though single readings can be large; an effect the other way counts as inactive or inconclusive.
SMILES,MBNL1 CUG block,PKM2 act,Six1-Eya2 inh,CtBP-E1A blk,MBNL1 TRFRET,MBNL1 AlphaScrn,MBNL1 HTRF CS
CCCCN(C)c1c(C)nc2ccc(C(=O)NCCOc3ccc(OC)cc3)cn12,/,/,-14,-8,/,/,/
COc1ccc(NC(=O)C2(C)CCN2Cc2ccccc2Cl)cc1OC (configuration not stated),/,/,-14,-24,/,/,/
O=C(/C=C/c1cccs1)Nc1nc(-c2ccccc2)cs1,1%,0%,8,13,/,/,/
COC(=O)c1ccc(COc2cccn3c(N(C)C(=O)CCC4CCCC4)c(C)nc23)cc1,/,/,-11,-2,/,/,/
COc1ccc([C@H]2/C=C\CN(C(=O)CC(C)(C)C)[C@@H](C)C(=O)N2Cc2ccc(F)cc2)cc1,/,/,-7,-1,/,/,/
CC1(C)CCC2=C(O1)c1ccccc1C(=O)C2=O,?,/,/,/,?,20µM*,/
Cc1cc(N)c2cc(NC(=O)Nc3ccc4nc(C)cc(N)c4c3)ccc2n1,/,/,/,/,/,/,21µM*
COc1ccc(C(=O)OCC(=O)c2c(N)n(C)c(=O)n(C)c2=O)cc1OC,-1%,-2%,2,0,/,/,/
CN(CC(=O)Nc1sccc1C#N)C1CCCCC1,28µM*,-5%,-15,-4,-22%,-1%,0%
CN1CCN(C(c2ccc(C(F)(F)F)cc2)c2cc(Cl)c3cccnc3c2O)CC1 (configuration not stated),8%,5%,/,/,/,/,/
O=C(NCc1ccc(Cl)c(Cl)c1)c1cc(C2CCCCN2C(=O)c2ccccn2)on1 (configuration not stated),/,/,4,-4,/,/,/
COC(=O)c1cccc(NC(=O)c2ccc[n+]([O-])c2)c1,40µM*,-1%,5,5,-24%,?,0%
CC(=O)Nc1nc(-c2ccc(Cl)cc2)nc(C)c1C(C)=O,25µM*,-17%,-1,-20,?,?,?
Cn1nc(-c2ccc(Cl)cc2)nc2c(=O)n(C)c(=O)nc1-2,?,23%,/,/,0.65µM*,0.26µM*,56%
Cn1nccc1NC(=O)Nc1cccc(Cl)c1,32µM*,0%,2,8,?,?,33µM*
O=C(N/N=C/c1cccc2ccccc12)c1ccncc1,?,1%,-11,/,/,/,/
C[C@@H]1NC(=O)[C@@H](N)CNC(=O)[C@H](C2CCNC(N)=N2)NC(=O)/C(=C/NC(N)=O)NC(=O)[C@H](CNC(=O)C[C@@H](N)CCCN)NC1=O (some centres not stated),/,/,/,/,/,/,-11%
